From PubChem BioAssay (NCATS)
Inconclusive results are not listed. Where a call stands in place of a potency, no number is given. Calls of active or inactive are those of the source. Calls follow the shape of the dose curve; as a rule, active = well fitted curve in the direction sought with a large enough effect; inconclusive = small, poorly fitted or top-dose-only effect, or another doubt; inactive = no such curve, though single readings can be large; an effect the other way counts as inactive or inconclusive.

Columns and labels:
[1] = molecular target: Luciferin 4-monooxygenase (Photinus pyralis) (UniProt P08659); experiment: Biochemical firefly luciferase enzyme assay for NPC (AID 624030); also: nearly all actives have a fitted effect of over 70% in size
How it was run: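 Purified P. pyralis luciferase at 10 nM in 50 mM Tris Acetate (final), luminescence read within 5 minutes of enzyme addition to compounds. Activity normalised to PTC124 versus DMSO; concentration-response curves classed by r2, magnitude and activity.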

[2] = S16 Schwann cell PMP22 intronic element firefly luciferase assay (AID 624032); also: nearly all actives have a fitted effect of over 30% in size
How it was run: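 Rat S16 Schwann cells stably carrying firefly luciferase driven by a PMP22 intronic element, in 10% FBS, treated 24 h at 37 C. ONE-Glo luminescence normalized to PTC124 control and DMSO (0%); curves classed by r2, magnitude and activity.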

7G8 = experiment: qHTS profiling for inhibitors of Plasmodium falciparum proliferation (AID 504749); also: nearly all actives have a fitted effect of over 60% in size; conditions: P. falciparum in erythrocytes, SYBR Green DNA, 72 h; series mostly up to 12.8 µM
How it was run: (§1)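 Readout was DNA-dye fluorescence from lysed cultures, ex 485/em 535 nm. Parasitized red cells had grown 72 h with compound; data scaled between 0.29 uM artemisinin and DMSO wells and corrected using vehicle-only plates.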

ATS189 = experiment: as above; conditions: P. falciparum in erythrocytes, SYBR Green DNA, 72 h; series mostly up to 12.8 µM
How it was run: as §1

ATS95 = experiment: as above; conditions: P. falciparum in erythrocytes, SYBR Green DNA, 72 h; series mostly up to 12.8 µM
How it was run: as §1

CP192 = experiment: as above; conditions: P. falciparum in erythrocytes, SYBR Green DNA, 72 h; series mostly up to 12.8 µM
How it was run: as §1

CP238 = experiment: as above; conditions: P. falciparum in erythrocytes, SYBR Green DNA, 72 h; series mostly up to 12.8 µM
How it was run: as §1

CP247 = experiment: as above; conditions: P. falciparum in erythrocytes, SYBR Green DNA, 72 h; series mostly up to 12.8 µM
How it was run: as §1

CP252 = experiment: as above; conditions: P. falciparum in erythrocytes, SYBR Green DNA, 72 h; series mostly up to 12.8 µM
How it was run: as §1

CP268 = experiment: as above; conditions: P. falciparum in erythrocytes, SYBR Green DNA, 72 h; series mostly up to 12.8 µM
How it was run: as §1

PC15 = experiment: as above; conditions: P. falciparum in erythrocytes, SYBR Green DNA, 72 h; series mostly up to 12.8 µM
How it was run: as §1

3D7 = experiment: as above; conditions: P. falciparum in erythrocytes, SYBR Green DNA, 72 h; series mostly up to 12.8 µM
How it was run: as §1

Dd2 = experiment: as above; conditions: P. falciparum in erythrocytes, SYBR Green DNA, 72 h; series mostly up to 12.8 µM
How it was run: as §1

ECU = experiment: as above; conditions: P. falciparum in erythrocytes, SYBR Green DNA, 72 h; series mostly up to 12.8 µM
How it was run: as §1

ICS = experiment: as above; conditions: P. falciparum in erythrocytes, SYBR Green DNA, 72 h; series mostly up to 12.8 µM
How it was run: as §1

N140 = experiment: as above; conditions: P. falciparum in erythrocytes, SYBR Green DNA, 72 h; series mostly up to 12.8 µM
How it was run: as §1

P93_24 = experiment: as above; conditions: P. falciparum in erythrocytes, SYBR Green DNA, 72 h; series mostly up to 12.8 µM
How it was run: as §1

PC49 = experiment: as above; conditions: P. falciparum in erythrocytes, SYBR Green DNA, 72 h; series mostly up to 12.8 µM
How it was run: as §1

TAB109 = experiment: as above; conditions: P. falciparum in erythrocytes, SYBR Green DNA, 72 h; series mostly up to 12.8 µM
How it was run: as §1

TAB165 = experiment: as above; conditions: P. falciparum in erythrocytes, SYBR Green DNA, 72 h; series mostly up to 12.8 µM
How it was run: as §1
Potency is read from the fitted curve at half-maximal effect.

Sequence of Luciferin 4-monooxygenase (Photinus pyralis) (P08659 whole entry, looked up): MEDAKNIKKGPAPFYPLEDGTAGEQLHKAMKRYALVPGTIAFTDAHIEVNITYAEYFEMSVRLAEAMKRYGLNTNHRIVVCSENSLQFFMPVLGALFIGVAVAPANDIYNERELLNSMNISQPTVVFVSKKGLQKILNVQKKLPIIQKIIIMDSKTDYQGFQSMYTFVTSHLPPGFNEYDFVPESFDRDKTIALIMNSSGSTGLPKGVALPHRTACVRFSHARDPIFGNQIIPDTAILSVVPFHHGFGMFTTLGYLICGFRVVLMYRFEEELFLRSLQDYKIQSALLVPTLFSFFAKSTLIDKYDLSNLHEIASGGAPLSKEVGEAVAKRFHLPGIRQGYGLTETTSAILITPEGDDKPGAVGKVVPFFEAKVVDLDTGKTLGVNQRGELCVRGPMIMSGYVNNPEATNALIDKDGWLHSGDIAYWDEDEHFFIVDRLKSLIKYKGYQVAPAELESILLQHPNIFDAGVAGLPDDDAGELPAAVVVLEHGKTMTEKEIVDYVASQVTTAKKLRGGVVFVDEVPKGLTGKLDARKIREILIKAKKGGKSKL

Compound | Potency [1] | Potency [2] | Potency (7G8) | Potency (ATS189) | Potency (ATS95) | Potency (CP192) | Potency (CP238) | Potency (CP247) | Potency (CP252) | Potency (CP268) | Potency (PC15) | Potency (3D7) | Potency (Dd2) | Potency (ECU) | Potency (ICS) | Potency (N140) | Potency (P93_24) | Potency (PC49) | Potency (TAB109) | Potency (TAB165)
O=C1O[C@H](CN2CCOCC2)CN1/N=C\c1ccc([N+](=O)[O-])o1 | inactive | inactive | 3.55 µM (active) | inactive | inactive | inactive | inactive | inactive | inactive | inactive | inactive |  |  |  |  |  |  |  |  | 
CCOC(=O)[C@H](CCc1ccccc1)N[C@@H](C)C(=O)N1[C@H](C(=O)O)C[C@H]2CCC[C@@H]21 |  | inactive | inactive | inactive | inactive | inactive | inactive | inactive | inactive | inactive | inactive | inactive | inactive | inactive | inactive | inactive | inactive | inactive | inactive | inactive
CO[C@H]1[C@@H](OC(N)=O)[C@H](O)[C@@H](Oc2ccc3c(O)c(NC(=O)c4ccc(O)c(CC=C(C)C)c4)c(=O)oc3c2C)OC1(C)C |  | inactive | inactive | inactive | inactive | inactive | inactive | inactive | inactive | inactive | inactive | inactive | inactive | inactive | inactive | inactive | inactive | inactive | inactive | inactive
C=CCN1C(=CCO)[C@H]2C[C@H]3[C@@H]1CC[C@@]31c3ccccc3N3C=C4[C@@H]5N(/C=C/2[C@H]31)c1ccccc1[C@]51CC[C@H]2[C@H]1C[C@@H]4/C(=C/CO)N2CC=C | inactive | inactive | inactive | inactive | inactive | inactive | inactive | inactive | inactive | inactive | inactive | inactive | inactive | inactive | inactive | inactive | inactive | inactive | inactive | inactive
CC[N+](CC)(CC)CC[C@](O)(c1ccccc1)C1CCCCC1 | inactive | inactive | inactive | inactive | inactive | inactive | inactive | inactive | inactive | inactive | inactive | inactive | inactive | inactive |  | inactive | inactive | inactive | inactive | inactive
CC(C)(C)NC[C@H](O)COc1cccc2c1CCC(=O)N2 |  |  | inactive | inactive | inactive | inactive | inactive | inactive | inactive | inactive | inactive | inactive | inactive | inactive | inactive | inactive | inactive | inactive | inactive | inactive
COc1cc(N)c(Cl)cc1C(=O)N[C@H]1CCN(CCCOc2ccc(F)cc2)C[C@H]1OC | inactive |  | 5.01 µM (active) |  |  | inactive |  |  |  | inactive | inactive |  | 3.55 µM (active) |  |  |  |  | inactive |  | 3.55 µM (active)
Cc1cccc(C)c1NC(=O)[C@H](C)N |  | inactive | inactive | inactive | inactive |  | inactive | inactive | inactive |  | inactive | inactive | inactive | inactive | inactive | inactive | inactive | inactive | inactive | inactive
CCC(=O)O[C@@H]1[C@H](C)O[C@H](O[C@H]2[C@@H](N(C)C)[C@H](O)[C@@H](O[C@@H]3[C@@H](CC=O)C[C@@H](C)[C@@H](O)/C=C\C=C/C[C@@H](C)OC(=O)C[C@@H](OC(=O)CC)[C@H]3OC)O[C@H]2C)C[C@]1(C)O | inactive | inactive |  | inactive | inactive | inactive |  | inactive |  |  | inactive | inactive | 3.16 µM (active) | inactive |  |  |  | inactive |  | inactive
CC(=O)OCC(=O)[C@@]1(O)CC[C@@H]2[C@H]3CCC4=CC(=O)C=C[C@]4(C)[C@]3(F)[C@@H](O)C[C@@]21C | inactive | inactive | inactive | inactive | inactive | inactive | inactive | inactive | inactive | inactive | inactive | inactive | inactive | inactive | inactive | inactive | inactive | inactive | inactive | inactive
C[N+]12CCC(CC1)[C@@H](OC(=O)C(O)(c1ccccc1)c1ccccc1)C2 | inactive | inactive | inactive | inactive | inactive | inactive | inactive | inactive | inactive | inactive | inactive | inactive | inactive | inactive | inactive | inactive | inactive | inactive | inactive | inactive
O=C(NC[C@@H](O)CO)c1c(I)c(C(=O)NC[C@@H](O)CO)c(I)c(N(CCO)C(=O)CO)c1I | inactive | inactive | inactive | inactive | inactive | inactive | inactive | inactive | inactive | inactive | inactive | inactive | inactive | inactive | inactive | inactive | inactive | inactive | inactive | inactive
C#C[C@@]1(O)CC[C@@H]2[C@@H]3CCC4=C(CCC(=O)C4)[C@H]3CC[C@]21C |  | 3.89 µM (active) |  |  |  |  |  |  |  |  |  |  |  |  |  |  |  |  |  | 
C[C@@]12CC[C@H]3[C@@H](CCC4=CC(=O)CC[C@]43C)[C@H]1CC[C@H]2C(=O)CO | inactive | inactive | inactive | inactive | inactive | inactive | inactive |  | inactive | inactive | inactive | inactive | inactive |  | 3.55 µM (active) | inactive | inactive | inactive | inactive | 
CC(=O)[C@@]1(O)CC[C@H]2[C@H]3C[C@@H](C)C4=CC(=O)C=C[C@]4(C)[C@@]3(F)[C@@H](O)C[C@]21C |  | inactive |  | inactive | inactive | inactive | inactive |  | inactive | inactive | inactive | inactive | inactive | inactive |  | inactive | inactive | inactive | inactive | inactive
CN1C(=O)C[C@H](c2ccccc2)C1=O | inactive | inactive | inactive | inactive | 0.0071 µM (active) | inactive | inactive | inactive | inactive | inactive | inactive | inactive | inactive | inactive | inactive | inactive | inactive | inactive | 0.005 µM (active) | inactive
CC(=O)N(C[C@@H](C)C(=O)O)c1c(I)cc(I)c(N)c1I | inactive | inactive | inactive | inactive | inactive |  | inactive | inactive | inactive |  | inactive | inactive | inactive | inactive | inactive | inactive | inactive | inactive | inactive | inactive
O=C(Nc1ccccc1)OC[C@H](CN1CCCCC1)OC(=O)Nc1ccccc1 | inactive | inactive |  | inactive | inactive | inactive | inactive | inactive | inactive | inactive | inactive | inactive | inactive | inactive | inactive | inactive | inactive | inactive | inactive | inactive
COCC(=O)Nc1c(I)c(C(=O)NC[C@@H](O)CO)c(I)c(C(=O)N(C)C[C@@H](O)CO)c1I | inactive | inactive | inactive | inactive | inactive | inactive | inactive | inactive | inactive | inactive | inactive | inactive | inactive | inactive | inactive | inactive | inactive | inactive | inactive | inactive
Cc1ccc(S(=O)(=O)NC(=O)NN2C[C@H]3CCC[C@@H]3C2)cc1 | inactive | inactive | inactive | inactive | inactive | inactive | inactive | inactive | inactive | inactive | inactive | inactive | inactive | inactive | inactive | inactive | inactive | inactive | inactive | inactive
C[C@@H](C(=O)O)c1ccc(C(=O)c2ccccc2)s1 | 4.89 µM (active) | inactive | inactive | inactive | inactive | inactive | inactive | inactive | inactive | inactive | inactive | inactive | inactive | inactive | inactive | inactive | inactive | inactive | inactive | inactive
CC[C@H](CO)NCCN[C@@H](CC)CO | inactive | inactive | inactive | inactive | inactive | inactive | inactive | inactive | inactive | inactive | inactive | inactive | inactive |  | inactive | inactive | inactive | inactive | inactive | inactive
